Measured values reported in PubChem BioAssay (EPA / NIEHS).
Results filed as inconclusive are left out. Active and inactive are the calls of the source. The calls were made as follows: active = hit-call score of the fitted dose curve at least 0.9, where 1 is the maximum; inconclusive = response in the unintended direction; inactive = score below 0.9.

Assays:
[1] = TOX21_p53_BLA_p2_viability: Viability Assessment in the Tox21 HCT-116 p53 Agonism Beta-lactamase Assay, Phase 2 (AID 2283591);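 also: compound exposure lasted 16 h at 37 °C; actives lower the ATP signal meaning cytotoxicity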
Method in brief: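 HCT-116 p53-bla cells (4000/well) rested 5 h at 37C, then received compounds in DMSO (217-fold dilution) for 16 h at 37C, 5% CO2. After the CCF4 read, CellTiter-Glo was added; ATP luminescence was read after 30 min at room temperature.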

[2] = target: Cellular tumor antigen p53 (Homo sapiens) (UniProt P04637); assay: TOX21_p53_BLA_p2_ratio: Tox21 HCT-116 p53 Agonism Beta-lactamase Assay, Ratio, Phase 2 (AID 2283592)
Method in brief: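 Human colon HCT116 cells with an inducible p53 beta-lactamase reporter are exposed to test chemicals for 16 h at 37C. Reporter induction is read as the 460/530 nm emission ratio after CCF4-AM loading, normalized to DMSO.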

[3] = TOX21_p53_BLA_p4_viability: Viability Assessment in the Tox21 HCT-116 p53 Agonism Beta-lactamase Assay, Phase 4 (AID 2283597);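 also: hits lower the luminescence signal meaning cytotoxicity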
Method in brief: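 Luminescent ATP readout (CellTiter-Glo, 30 min, room temperature) in the same wells as the p53 bla ratio. HCT116 cells were treated for 16 h at 37C with DMSO-dissolved compounds.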

[4] = target: Cellular tumor antigen p53 (Homo sapiens) (UniProt P04637); assay: TOX21_p53_BLA_p5_ratio: Tox21 HCT-116 p53 Agonism Beta-lactamase Assay, Ratio, Phase 5 (AID 2283599)
Method in brief: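 HCT-116 cells carrying a p53-inducible beta-lactamase reporter were seeded at 4000 cells/well and dosed after 5 h with compound in DMSO (217-fold dilution). After 16 h at 37C, CCF4-AM substrate was added for 2 h, and the 460/530 nm emission ratio was scored as gain-of-signal versus DMSO.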

[5] = TOX21_p53_BLA_p5_viability: Viability Assessment in the Tox21 HCT-116 p53 Agonism Beta-lactamase Assay, Phase 5 (AID 2283600)
Method in brief: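 Seeded cells (4000/well) settle 5 h before compound addition. Plates then incubate 16 h at 37C, receive FRET substrate for 2 h, and finally CellTiter-Glo, with luminescence measured after a 30 min room-temperature incubation.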

[6] = target: Cellular tumor antigen p53 (Homo sapiens) (UniProt P04637); assay: TOX21_p53_BLA_p4_ratio: Tox21 HCT-116 p53 Agonism Beta-lactamase Assay, Ratio, Phase 4 (AID 2283601)
Method in brief: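 HCT116 cells carrying an inducible beta-lactamase reporter were plated at 4000 cells/well, rested 5 h, then exposed to compounds in DMSO (217-fold dilution) for 16 h at 37C. CCF4-AM substrate was loaded 2 h at room temperature; 460/530 nm emission ratio scored gain-of-signal versus DMSO.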

[7] = target: Cellular tumor antigen p53 (Homo sapiens) (UniProt P04637); assay: TOX21_p53_BLA_p3_ratio: Tox21 HCT-116 p53 Agonism Beta-lactamase Assay, Ratio, Phase 3 (AID 2283596)
Method in brief: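 HCT116 p53-bla cells (4000/well) given compound in DMSO (217-fold dilution) after 5 h, incubated 16 h at 37C. CCF4-AM substrate 2 h at room temperature; 460/530 nm emission ratio, gain fitted against DMSO.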

Measured: outcome

Sequence of Cellular tumor antigen p53 (Homo sapiens) (P04637 whole entry, looked up): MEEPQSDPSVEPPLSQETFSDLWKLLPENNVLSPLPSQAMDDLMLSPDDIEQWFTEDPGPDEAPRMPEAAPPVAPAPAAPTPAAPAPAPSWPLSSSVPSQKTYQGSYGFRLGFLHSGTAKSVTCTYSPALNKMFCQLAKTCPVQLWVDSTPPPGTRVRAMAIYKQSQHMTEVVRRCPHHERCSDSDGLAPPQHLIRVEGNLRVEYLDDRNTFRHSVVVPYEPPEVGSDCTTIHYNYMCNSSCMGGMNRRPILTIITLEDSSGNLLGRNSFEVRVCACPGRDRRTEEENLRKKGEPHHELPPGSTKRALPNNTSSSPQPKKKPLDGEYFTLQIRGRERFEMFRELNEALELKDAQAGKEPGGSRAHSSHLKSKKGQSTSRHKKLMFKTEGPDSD

CCN1C[C@]2(COC)[C@H](O)C[C@H](OC)[C@@]34[C@@H]5C[C@@]6(O)[C@H](OC(=O)c7ccccc7)[C@@H]5[C@@](OC(C)=O)([C@@H]([C@H](OC)[C@H]23)[C@@H]14)[C@@H](O)[C@@H]6OC
not listed: [7]
inactive: all other assays above

COc1ccc(C=O)cc1O
inactive: [1] | [2] | [7] | [6]

ClCC1CO1 (stereo unspecified)
not listed: [7]
inactive: all other assays above
